Test results from publication PMC4552634, “A New Set of Chemical Starting Points with Plasmodium falciparum Transmission-Blocking Potential for Antimalarial Drug Discovery” (PLoS ONE, 2015).
Among all 13,000 compounds or so, about 3,200 (25%) showed an effect of 50% or more. The list shows a part of the results.

Tested on: P. falciparum stage V gametocytes
Set-up: BacTiter-Glo ATP luminescence viability of purified stage V gametocytes in 384-well plates, per cent inhibition versus DMSO
Conditions: 48 h, 5 µM; inhibitor

Row | Compound | % Inhibition
1 | O=C(Nc1ccc(-c2cccc(-c3nc4ccc(C(F)(F)F)cc4[nH]3)c2)cc1)Nc1ccc(Cl)c(Cl)c1 [TCMDC-133278] | -24.62%
2 | c1cncc(CN2CCN(Cc3ccc(-c4ccc(-c5nc6ccccc6[nH]5)s4)cc3)CC2)c1 [TCMDC-136765] | 62.12%
3 | CC1(C)CNCc2cc(NC(=O)/C=C/c3ccc(Cl)cc3)ccc21 [TCMDC-141909] | 92.59%
4 | Clc1ccc(CNCC2CCN(CC3CCCCC3)CC2)cc1Cl [TCMDC-139467] | -4.599%
5 | Cc1ccc(C2CC(c3cccs3)=NN2C(=O)c2ccc(Br)o2)cc1 (stereo not drawn) [TCMDC-125610] | 12.81%
6 | COc1ccc2nccc([C@@H](O)CN3CCC(NCc4cc5cc(OC(F)(F)F)ccc5[nH]4)CC3)c2c1 [TCMDC-140692] | 96.42%
7 | CS(=O)(=O)Nc1ccc2[nH]cc(C3CC4CCC(C3)N4CC3CCC(NC(=O)/C=C/c4ccc(Cl)c(Cl)c4)CC3)c2c1 (centres unmarked) [TCMDC-139807] | 14.27%
8 | CCOc1cc2ncnc(Nc3ccc(OCc4c(F)cccc4F)c(OC)c3)c2cc1OCC [TCMDC-131911] | 15.37%
9 | CCCCc1cc(NC2CCN(C)CC2)nc(Nc2ccccc2)n1 [TCMDC-133994] | 6.593%
10 | CCc1ccccc1N=C1c2c(cccc2[N+](=O)[O-])C(=O)C1C(C)=O (stereo not drawn) [TCMDC-125760] | -10.56%
11 | O=C(Nc1ccc(Cl)cc1)N(CC1CC2CCC(C1)N2Cc1ccc(C(F)(F)F)cc1)c1ccc(N2CCOCC2)c(F)c1 (centres unmarked) [TCMDC-135859] | 42.25%
12 | O=C(NCCc1ccc(Cl)c(Cl)c1)C1CCCN(C(=O)c2ccc(O)c(-c3ccc(Cl)c(Cl)c3)c2)C1 (centres unmarked) [TCMDC-140892] | -3.917%
13 | CC1(C)C(=O)Nc2ccc3c(c21)CC1SC(=O)NN=C31 (centres unmarked) [TCMDC-131539] | 68.11%
14 | O=C(Nc1ccc(Cl)cc1)OCCn1nnnc1C(c1ccc(Cl)cc1)N1CCOCC1 (stereo not drawn) [TCMDC-124138] | -11.24%
15 | COc1cc(NC(=O)c2cc3c(C)nn(-c4cccc(C(F)(F)F)c4)c3s2)cc(OC)c1OC [TCMDC-123615] | -65.38%
16 | Cc1cccc2[nH]c(-c3ccc(-c4ccc(NC(=O)Nc5ccc(F)c(F)c5F)cc4)cc3)nc12 [TCMDC-133232] | 3.128%
17 | COc1ccc2nc(-c3cc(-c4ccc(NC(=O)CN5CCOCC5)cc4)cnc3N)[nH]c2c1 [TCMDC-135373] | 7.84%
18 | COc1cc(CNC[C@@H](O)[C@H](Cc2ccccc2)NC(=O)c2cc(OC(C)C)cc(N3CCCS3(=O)=O)c2)cc(OC)c1 [TCMDC-134559] | 3.73%
19 | O=C(Nc1ccc(S(=O)(=O)NCCCN2CCOCC2)cc1)c1cc(-c2ccccc2)n[nH]1 [TCMDC-125046] | -31.32%
20 | COc1cccc2cc(C(=O)N[C@@H](CC(C)C)C(=O)N[C@H](C=NN3CCOC3=O)Cc3ccccc3)oc12 [TCMDC-136074] | -0.683%
21 | COc1cccc(C(=O)C2CC2CN2CC=C(c3c[nH]c4cccc(Br)c34)CC2)c1 (stereo not drawn) [TCMDC-136773] | -17.42%
22 | CC(C)COc1ccc(Cl)cc1Cc1ccc(-c2nc3ccc(F)cc3[nH]2)o1 [TCMDC-136545] | 33.1%

Row | Compound | % Inhibition
23 | Fc1cccc(COc2ccc(Nc3ncnc4cc(/C=C/[C@@H]5CCCN5)sc34)cc2Cl)c1 [TCMDC-134401] | 10.77%
24 | CN(C)c1nc2cc(-n3cnc4cc(-c5ccc(Cl)cc5)sc4c3=O)ccc2n1CCCN1CCCCC1 [TCMDC-138925] | 34.32%
25 | c1ccc2[nH]c(-c3ccc(-c4ccc(CN5CCN(CCN6CCOCC6)CC5)cc4)s3)nc2c1 [TCMDC-133938] | 11.37%
26 | COc1ccc(OC)c2c1CCN(C)C2Cc1cccc2ccccc12 (centres unmarked) [TCMDC-137509] | 12.85%
27 | Cc1nnsc1C(=O)Nc1ccc(-c2cccc(-c3nc4ccc(F)cc4[nH]3)c2)cc1 [TCMDC-137080] | -15.9%
28 | Cc1ccc(Nc2nc3cc(Nc4ccnc(Nc5ccc(CS(C)(=O)=O)cc5)n4)ccc3o2)cc1 [TCMDC-141799] | 11.69%
29 | COCCn1c(C)nc2ccccc2c1=O [TCMDC-124916] | -2.427%
30 | O=S(=O)(NCCN1CCCC1)c1ccc(-c2ccc(CNCc3ccsc3)cc2)s1 [TCMDC-132285] | 78.64%
31 | Cc1cc2nc(-c3ccc(C(=O)NCc4ccc(C(C)(C)C)cc4)cc3)[nH]c2cc1C [TCMDC-140433] | -24.96%
32 | COc1ccc2c(=O)c(Br)c(C)[nH]c2c1 [TCMDC-137426] | 72.62%
33 | COc1ccc(-c2ccc(NC(=O)c3cccc(F)c3)cc2)cc1CNC(C)C [TCMDC-132529] | -9.819%
34 | CCOC(=O)c1c(C)n(-c2ccc(Cl)cc2)c2ccc(OC(=O)C=Cc3ccccc3)cc12 [TCMDC-125715] | -42.41%
35 | Nc1nc(N)c2c(ccc3c2ccn3CCCCO)n1 [TCMDC-137959] | 31.47%
36 | O=C(Nc1ccc(OC2CCN(Cc3ccc(F)cc3)CC2)c(Cl)c1)c1ccco1 [TCMDC-133750] | 24.88%
37 | COc1ccc(CC(=O)Nc2ccc(-c3cccc(-c4nc5c(C)cccc5[nH]4)c3)cc2)cc1O [TCMDC-132145] | -7.504%
38 | Cc1cccc(C(=O)Nc2ccnc(N(C)C3CCN(CC(C)C)CC3)c2)c1 [TCMDC-135023] | -10.51%
39 | O=C(NCC1CCC(C(=O)NCCN2CCCCC2)CC1)c1ccc(O)c(-c2ccc(Cl)c(Cl)c2)c1 (centres unmarked) [TCMDC-140889] | 5.118%
40 | COc1cc2nc(N(C)C)nc(Nc3ccc(OCc4ccccc4)cc3)c2cc1OC [TCMDC-137183] | 59.63%
41 | CC(O)C1CCCCN1C(=O)c1cccc(-c2cccc(-c3nc4cc(F)ccc4[nH]3)c2)c1 (centres unmarked) [TCMDC-132339] | 25.33%
42 | C/C=C/COc1ccc(-c2c(C)[nH]c(C)c(Cl)c2=O)cc1 [TCMDC-134729] | 76.24%
43 | COc1ccc2nccc([C@@H](O)CN3CCC(NCc4cc5ccc(Cl)cc5[nH]4)CC3)c2c1 [TCMDC-140694] | 96.18%
44 | O=C(NC1CCN(c2ncc(C(F)(F)F)cc2Cl)CC1)c1cccs1 [TCMDC-133802] | 15.64%
